# Assays:
# Assay in all cases: cross-link between two proteins; cross-linking mass spectrometry
# [1] = target: Cell adhesion molecule 3 (UniProt Q99N28)
# [2] = target: Cell cycle control protein 50A (UniProt Q8VEK0)
# [3] = target: Clathrin heavy chain 1 (UniProt Q68FD5)
# [4] = target: Clathrin light chain B (UniProt Q6IRU5)
# [5] = target: Cofilin-1 (UniProt P23528)
# [6] = target: Complement C1q subcomponent subunit C (UniProt Q02105)
# [7] = target: Cytochrome c (UniProt P99999)
# [8] = target: Cytochrome c oxidase assembly factor 3 homolog, mitochondrial (UniProt Q9Y2R0)
# [9] = target: Cytoplasmic FMR1-interacting protein 2 (UniProt Q5SQX6)
# [10] = target: Cytoplasmic dynein 1 heavy chain 1 (UniProt Q9JHU4)
# Cytoplasmic dynein 1 heavy chain 1, sequence (Q9JHU4 whole entry): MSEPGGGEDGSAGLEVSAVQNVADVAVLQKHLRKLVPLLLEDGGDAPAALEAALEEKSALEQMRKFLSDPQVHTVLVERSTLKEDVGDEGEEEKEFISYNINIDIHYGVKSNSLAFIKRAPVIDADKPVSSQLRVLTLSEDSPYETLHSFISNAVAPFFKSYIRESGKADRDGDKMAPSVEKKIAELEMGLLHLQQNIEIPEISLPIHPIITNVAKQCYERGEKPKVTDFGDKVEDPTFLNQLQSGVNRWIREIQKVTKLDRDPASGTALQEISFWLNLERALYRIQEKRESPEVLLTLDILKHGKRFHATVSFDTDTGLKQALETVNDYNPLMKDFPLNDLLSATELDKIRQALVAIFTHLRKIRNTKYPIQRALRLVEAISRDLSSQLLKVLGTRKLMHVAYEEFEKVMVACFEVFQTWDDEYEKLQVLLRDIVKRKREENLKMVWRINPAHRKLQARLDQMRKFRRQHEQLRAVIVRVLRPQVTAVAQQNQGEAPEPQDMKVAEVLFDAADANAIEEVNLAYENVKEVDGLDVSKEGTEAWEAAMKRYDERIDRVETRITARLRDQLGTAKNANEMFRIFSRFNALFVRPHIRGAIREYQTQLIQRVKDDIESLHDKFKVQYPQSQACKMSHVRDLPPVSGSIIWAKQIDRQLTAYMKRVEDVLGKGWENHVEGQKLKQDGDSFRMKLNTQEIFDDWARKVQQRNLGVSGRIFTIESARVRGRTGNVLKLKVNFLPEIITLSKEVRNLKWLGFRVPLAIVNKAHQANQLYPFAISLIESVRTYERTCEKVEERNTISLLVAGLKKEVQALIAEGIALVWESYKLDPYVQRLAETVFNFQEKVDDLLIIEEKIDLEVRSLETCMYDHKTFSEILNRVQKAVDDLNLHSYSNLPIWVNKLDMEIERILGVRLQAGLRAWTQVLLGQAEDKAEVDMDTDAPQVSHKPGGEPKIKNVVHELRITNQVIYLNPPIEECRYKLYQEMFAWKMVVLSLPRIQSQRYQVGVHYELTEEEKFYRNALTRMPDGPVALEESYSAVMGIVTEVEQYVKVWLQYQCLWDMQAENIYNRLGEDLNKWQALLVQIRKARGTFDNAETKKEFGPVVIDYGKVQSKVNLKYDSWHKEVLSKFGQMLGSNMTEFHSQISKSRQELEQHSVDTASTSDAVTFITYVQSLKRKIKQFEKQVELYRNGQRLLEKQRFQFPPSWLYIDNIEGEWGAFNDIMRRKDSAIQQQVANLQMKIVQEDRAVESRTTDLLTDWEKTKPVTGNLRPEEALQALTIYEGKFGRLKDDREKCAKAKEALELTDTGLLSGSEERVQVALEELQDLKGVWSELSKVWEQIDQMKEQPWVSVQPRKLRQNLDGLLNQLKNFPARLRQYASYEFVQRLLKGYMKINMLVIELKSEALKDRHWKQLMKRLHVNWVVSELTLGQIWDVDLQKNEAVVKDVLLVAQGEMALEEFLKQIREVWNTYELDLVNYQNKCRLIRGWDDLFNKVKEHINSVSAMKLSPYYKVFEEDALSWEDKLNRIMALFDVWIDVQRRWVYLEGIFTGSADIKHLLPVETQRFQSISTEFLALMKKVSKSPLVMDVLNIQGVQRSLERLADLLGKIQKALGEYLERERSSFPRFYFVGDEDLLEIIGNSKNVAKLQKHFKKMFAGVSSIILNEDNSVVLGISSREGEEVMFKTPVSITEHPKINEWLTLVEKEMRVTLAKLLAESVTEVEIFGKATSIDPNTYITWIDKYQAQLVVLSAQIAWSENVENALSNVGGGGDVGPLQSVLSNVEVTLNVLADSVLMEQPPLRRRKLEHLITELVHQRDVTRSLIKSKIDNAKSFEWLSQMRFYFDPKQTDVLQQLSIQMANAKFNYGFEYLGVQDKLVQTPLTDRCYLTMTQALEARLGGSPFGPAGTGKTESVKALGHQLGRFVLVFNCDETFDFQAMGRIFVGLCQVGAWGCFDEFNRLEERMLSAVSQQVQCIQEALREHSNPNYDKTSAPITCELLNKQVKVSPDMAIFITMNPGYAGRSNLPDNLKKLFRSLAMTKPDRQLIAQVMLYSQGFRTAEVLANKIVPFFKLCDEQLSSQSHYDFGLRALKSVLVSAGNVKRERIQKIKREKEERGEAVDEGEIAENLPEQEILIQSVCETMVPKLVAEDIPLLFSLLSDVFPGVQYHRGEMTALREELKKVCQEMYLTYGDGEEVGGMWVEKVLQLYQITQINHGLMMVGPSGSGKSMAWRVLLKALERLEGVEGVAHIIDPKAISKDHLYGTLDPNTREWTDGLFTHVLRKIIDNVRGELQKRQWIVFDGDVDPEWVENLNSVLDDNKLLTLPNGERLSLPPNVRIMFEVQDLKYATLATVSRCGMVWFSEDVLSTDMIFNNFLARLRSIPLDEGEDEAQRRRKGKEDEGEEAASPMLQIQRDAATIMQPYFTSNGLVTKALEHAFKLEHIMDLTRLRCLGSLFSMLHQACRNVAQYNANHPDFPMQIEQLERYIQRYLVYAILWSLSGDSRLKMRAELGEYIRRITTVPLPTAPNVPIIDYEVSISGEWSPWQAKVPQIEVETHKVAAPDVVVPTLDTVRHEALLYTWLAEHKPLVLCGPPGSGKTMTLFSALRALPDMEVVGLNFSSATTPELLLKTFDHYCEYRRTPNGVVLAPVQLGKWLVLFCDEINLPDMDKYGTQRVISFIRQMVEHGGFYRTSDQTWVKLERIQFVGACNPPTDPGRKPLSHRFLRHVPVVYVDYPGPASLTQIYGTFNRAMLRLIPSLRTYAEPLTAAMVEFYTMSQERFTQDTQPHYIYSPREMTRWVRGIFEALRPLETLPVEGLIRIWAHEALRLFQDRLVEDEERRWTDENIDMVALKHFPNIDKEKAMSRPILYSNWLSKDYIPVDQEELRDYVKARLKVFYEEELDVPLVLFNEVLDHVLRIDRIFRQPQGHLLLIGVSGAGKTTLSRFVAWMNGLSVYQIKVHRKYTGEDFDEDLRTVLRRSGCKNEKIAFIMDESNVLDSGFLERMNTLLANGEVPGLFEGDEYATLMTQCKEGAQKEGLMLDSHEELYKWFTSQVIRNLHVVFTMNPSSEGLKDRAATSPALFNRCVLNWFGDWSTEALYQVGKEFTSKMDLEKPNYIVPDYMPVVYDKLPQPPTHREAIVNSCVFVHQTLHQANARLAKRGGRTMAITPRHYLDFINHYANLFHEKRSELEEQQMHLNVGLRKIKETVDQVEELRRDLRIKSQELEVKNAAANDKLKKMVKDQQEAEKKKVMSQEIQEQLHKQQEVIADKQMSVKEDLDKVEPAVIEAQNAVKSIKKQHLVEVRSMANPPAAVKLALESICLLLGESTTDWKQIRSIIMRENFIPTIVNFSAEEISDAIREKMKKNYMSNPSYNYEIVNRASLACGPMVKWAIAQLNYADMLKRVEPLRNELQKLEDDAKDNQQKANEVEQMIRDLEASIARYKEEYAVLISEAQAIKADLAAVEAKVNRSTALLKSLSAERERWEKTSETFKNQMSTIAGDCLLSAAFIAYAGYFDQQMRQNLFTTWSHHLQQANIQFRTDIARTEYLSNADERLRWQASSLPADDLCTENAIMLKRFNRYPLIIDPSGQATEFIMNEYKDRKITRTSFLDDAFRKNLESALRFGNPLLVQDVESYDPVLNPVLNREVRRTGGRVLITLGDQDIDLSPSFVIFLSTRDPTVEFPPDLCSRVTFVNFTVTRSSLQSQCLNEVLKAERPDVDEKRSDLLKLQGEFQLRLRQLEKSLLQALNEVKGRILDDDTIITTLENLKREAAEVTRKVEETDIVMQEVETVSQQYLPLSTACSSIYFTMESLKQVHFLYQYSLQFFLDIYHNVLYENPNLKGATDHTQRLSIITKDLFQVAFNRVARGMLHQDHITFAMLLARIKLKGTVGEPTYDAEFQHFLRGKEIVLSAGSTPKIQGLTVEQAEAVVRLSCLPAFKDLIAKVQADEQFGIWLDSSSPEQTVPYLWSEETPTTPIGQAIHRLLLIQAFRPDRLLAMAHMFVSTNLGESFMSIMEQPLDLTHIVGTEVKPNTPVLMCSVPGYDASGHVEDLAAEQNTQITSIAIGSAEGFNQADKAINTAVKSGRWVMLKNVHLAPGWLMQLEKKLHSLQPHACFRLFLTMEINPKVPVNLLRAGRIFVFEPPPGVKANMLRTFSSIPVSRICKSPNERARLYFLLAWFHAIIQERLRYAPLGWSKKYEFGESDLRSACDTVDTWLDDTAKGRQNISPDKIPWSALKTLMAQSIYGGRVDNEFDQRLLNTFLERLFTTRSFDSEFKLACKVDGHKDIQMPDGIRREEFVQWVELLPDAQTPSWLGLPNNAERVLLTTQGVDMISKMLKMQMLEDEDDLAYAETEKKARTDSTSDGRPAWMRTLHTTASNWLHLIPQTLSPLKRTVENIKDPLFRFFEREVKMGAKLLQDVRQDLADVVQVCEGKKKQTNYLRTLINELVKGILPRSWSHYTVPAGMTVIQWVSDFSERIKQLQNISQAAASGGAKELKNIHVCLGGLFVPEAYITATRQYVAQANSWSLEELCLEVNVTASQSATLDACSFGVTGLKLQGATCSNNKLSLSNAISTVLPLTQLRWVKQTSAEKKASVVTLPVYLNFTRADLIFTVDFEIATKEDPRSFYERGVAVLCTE
# [11] = target: Delta-1-pyrroline-5-carboxylate synthase (UniProt P54886)
# [12] = target: Prohibitin-2 (UniProt Q99623)
# [13] = target: Scaffold attachment factor B1 (UniProt Q15424)
# [14] = target: Trifunctional enzyme subunit alpha, mitochondrial (UniProt P40939)
# [15] = target: Dihydrolipoyl dehydrogenase, mitochondrial (UniProt P09622)
# [16] = target: Malate dehydrogenase, mitochondrial (UniProt P40926)
# [17] = target: Disintegrin and metalloproteinase domain-containing protein 22 (UniProt Q9R1V6)
# [18] = target: Disintegrin and metalloproteinase domain-containing protein 23 (UniProt Q9R1V7)
# [19] = target: DnaJ homolog subfamily A member 1 (UniProt P63037)
# [20] = target: Vesicle-associated membrane protein 1 (UniProt Q62442)
# [21] = target: DnaJ homolog subfamily C member 5 (UniProt Q9H3Z4)
# Glutamate dehydrogenase 1, mitochondrial, P00367, sequence (P00367 whole entry): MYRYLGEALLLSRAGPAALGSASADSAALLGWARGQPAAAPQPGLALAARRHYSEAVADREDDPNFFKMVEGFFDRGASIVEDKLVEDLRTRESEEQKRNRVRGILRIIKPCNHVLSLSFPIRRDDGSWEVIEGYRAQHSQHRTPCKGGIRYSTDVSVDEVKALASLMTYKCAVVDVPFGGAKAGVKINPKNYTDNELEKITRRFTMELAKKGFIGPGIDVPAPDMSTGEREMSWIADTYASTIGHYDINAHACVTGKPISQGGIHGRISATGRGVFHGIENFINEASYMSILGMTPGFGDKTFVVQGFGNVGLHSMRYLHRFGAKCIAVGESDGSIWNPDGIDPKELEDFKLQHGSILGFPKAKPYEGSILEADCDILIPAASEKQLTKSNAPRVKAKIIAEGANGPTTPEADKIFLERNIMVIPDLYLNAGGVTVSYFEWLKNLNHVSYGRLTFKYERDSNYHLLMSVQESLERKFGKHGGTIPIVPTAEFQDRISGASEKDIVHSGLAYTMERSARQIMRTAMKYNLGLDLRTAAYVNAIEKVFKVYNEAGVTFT
substance,measurement,setting,value
"Cell adhesion molecule 2, Q8BLQ9",listed as a hit,[1],yes
"Phospholipid-transporting ATPase IA, P70704",listed as a hit,[2],yes
"Clathrin light chain A, O08585",listed as a hit,[3],yes
"Clathrin heavy chain 1, Q68FD5",listed as a hit,[4],yes
"WD repeat-containing protein 1, O75083",listed as a hit,[5],yes
"Complement C1q subcomponent subunit A, P98086",listed as a hit,[6],yes
"Holocytochrome c-type synthase, P53701",listed as a hit,[7],yes
"COX assembly mitochondrial protein homolog, Q7Z7K0",listed as a hit,[8],yes
"Nck-associated protein 1, P28660",listed as a hit,[9],yes
"Cytoplasmic dynein 1 light intermediate chain 2, Q6PDL0",listed as a hit,[10],yes
"Cytoplasmic dynein 1 light intermediate chain 1, Q8R1Q8",listed as a hit,[10],yes
"60 kDa heat shock protein, mitochondrial, P10809",listed as a hit,[11],yes
same,listed as a hit,[12],yes
same,listed as a hit,[13],yes
same,listed as a hit,[14],yes
"Glutamate dehydrogenase 1, mitochondrial, P00367",listed as a hit,[15],yes
same,listed as a hit,[16],yes
"Leucine-rich glioma-inactivated protein 1, Q9JIA1",listed as a hit,[17],yes
same,listed as a hit,[18],yes
"Contactin-2, Q61330",listed as a hit,[17],yes
"DnaJ homolog subfamily C member 5, P60904",listed as a hit,[19],yes
same,listed as a hit,[20],yes
"DnaJ homolog subfamily A member 1, P31689",listed as a hit,[21],yes

# — paper PMC11024108
